The campaign covered roughly 96,000 compounds. About 19,000 (20%) were called active. Only a sample is shown. Values without a mark were called inactive.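 How the source made its calls: active means blocking of liver enzyme CYP2C9 beyond about 50% at 5 µM (limit read from the data); inactive means the rest.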
target: Cytochrome P450 2C9 (Homo sapiens) (UniProt P11712); assay: blockers of cytochrome P450 2C9 activity – biochemical, luminescence, ADME assay, primary screen (AID 777); conditions: CYP2C9 Supersomes, luciferin-H conversion, at 5 µM, active compounds read high
Sequence (P11712 whole entry, looked up): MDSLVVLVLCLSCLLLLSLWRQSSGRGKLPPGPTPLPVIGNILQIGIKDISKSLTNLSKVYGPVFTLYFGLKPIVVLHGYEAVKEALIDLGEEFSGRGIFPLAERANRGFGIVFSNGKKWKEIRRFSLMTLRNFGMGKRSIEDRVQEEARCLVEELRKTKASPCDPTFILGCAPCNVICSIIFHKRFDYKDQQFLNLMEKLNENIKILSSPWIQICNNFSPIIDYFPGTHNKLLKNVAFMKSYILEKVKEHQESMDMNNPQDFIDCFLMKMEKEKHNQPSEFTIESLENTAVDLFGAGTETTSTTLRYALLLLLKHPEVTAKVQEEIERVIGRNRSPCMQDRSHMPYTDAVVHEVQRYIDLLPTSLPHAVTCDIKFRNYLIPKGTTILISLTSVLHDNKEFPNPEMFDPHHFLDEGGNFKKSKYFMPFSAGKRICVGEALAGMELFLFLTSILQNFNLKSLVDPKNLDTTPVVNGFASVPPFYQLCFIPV

Point of comparison: `COc1ccc(SCc2noc(C(=O)NCC3CCCO3)c2C(=O)O)cc1` (centres undefined), inhibition 20.1%. Against it:
- Cc1c(Nc2cc(N3CCCC(C)C3)c3nonc3c2[N+](=O)[O-])c(=O)n(-c2ccccc2)n1C (centres undefined) — higher, 41.4%
- CC1CSc2nnc(CCc3ccccc3)n21 (centres undefined) — lower, -10.1%
- COc1ccccc1NC(=O)COc1ccc(C(=O)OCC(=O)N(C(C)C)C(C)C)cc1OC — higher, 37.6%
- CC1CC(C)CN(CC(=O)Nc2ccc(S(N)(=O)=O)cc2)C1 (centres undefined) — lower, 15.7%
- CN(C)/C=C1/Nc2ccccc2C1=O — lower, -8.2%
- c1ccc(-n2nnnc2N2CCOCC2)cc1 — lower, -5.9%
- O=C(CN1CCOCC1)Nc1c2c(nc3c1CCC3)CCC2 — lower, -11.6%
- CCN(CC)CCn1c2ccc(Cl)cc2c2nc(C)sc21 — higher, 46.4%
- Cc1nc(Cl)c2oc3ccccc3c2n1 — lower, 9%
- CCC(Oc1ccccc1)C(=O)NCc1cccnc1 (centres undefined) — lower, 8.8%
- COc1ccc(-c2cc(C(F)(F)F)nc(S(C)(=O)=O)n2)cc1OC — lower, 4.2%
- C=CCC(NCCCO)c1cccc(OC)c1OC (centres undefined) — lower, -26.1%
- CC(C)(C)c1cc2cccnc2n1Cc1ccccc1 — lower, 0.7%
- CCOc1ccc2nc(SC(CC)C(=O)Nc3cc(C)on3)sc2c1 (centres undefined) — lower, -4.1%
- COCCNC(=O)c1onc(CSc2cccc(C)c2)c1C(=O)O — higher, 30.2%
- COC(=O)c1c(CCl)noc1C(=O)NC(C)C — lower, -0.5%
- O=[N+]([O-])c1ccc(Oc2ccc(F)cc2Br)c2ccncc12 — lower, 6.1%
- Cc1ccc(NC(=O)Nc2ccc3oc(C)nc3c2)cc1 — lower, 8.7%
- C=CCSC1=C(C#N)C(c2cc(Br)c(O)c(OC)c2)CC(=O)N1 (centres undefined) — higher, 39.1%
- COC(=O)CSC1=C(C#N)C(c2ccccc2OC)C(C(=O)OC)C(=O)N1 (centres undefined) — higher, 24%
- CCOC(=O)c1ccc(N2C(=O)CC(Sc3nc(O)c(CC)c(=O)[nH]3)C2=O)cc1 (centres undefined) — higher, 26.2%
- O=C(COc1ccc(Cl)cc1)N1CCN(c2cccc(C(F)(F)F)c2)CC1 — lower, 13.6%
- Cc1cc(NC(=O)CS(=O)(=O)c2cn(C)c3ccccc23)no1 — lower, -20.5%
- O=c1c2ccccc2nc(CSc2nnnn2-c2ccccc2)n1-c1ccccc1 — lower, -6.4%
- CN(C)S(=O)(=O)c1ccc(NC(=O)COC(=O)c2n[nH]c3ccccc23)cc1 — lower, 13.8%
- CCN(CC)S(=O)(=O)c1ccc2[nH]cc(C(=O)NCCc3ccccc3)c(=O)c2c1 — higher, 22.4%
- COc1ccc(-n2nnnc2SCc2nc(N)nc(N3CCOCC3)n2)cc1 — higher, 35.6%
- COC(=O)[C@H](Cc1ccccc1)NC(=O)N1CC(C)OC(C)C1 (some centres undefined) — lower, 4.3%
- O=C(NC1(C(F)(F)F)NC(=O)N(Cc2cccnc2)C1=O)c1ccccc1Cl (centres undefined) — lower, 2.6%
- CC(C)(C)NC(=O)NC(=O)COC(=O)CCC1CCCCC1 — lower, 11.7%
- CC(=O)N=c1ncn(CC(COC(C)=O)OC(C)=O)c2nc[nH]c12 (centres undefined) — lower, 10.5%
- O=C(Nc1ccccc1C(F)(F)F)c1cc(-c2ccc(O)cc2)on1 — lower, -234%
- Cc1cc2c(c(=O)n1C)C(C(C)C)C(C#N)=C(N)O2 (centres undefined) — lower, 9.3%
- CCOC(=O)C1(C(F)(F)F)N=C(N(C)C)OC(N(C)C)=N1 — lower, 5.6%
- C=CCOc1ccc(Cl)cc1CNCCCN1CCOCC1 — lower, 9.4%
- CSc1ccc(/C=N\NC(=O)COc2ccc(Cl)cc2Br)cc1 — higher, 36%
- Cc1cc(C)c(OCC(=O)N/N=C/c2ccco2)c(C)c1 — lower, -17.6%
- NS(=O)(=O)c1ccc(NS(=O)(=O)/C=C/c2ccccc2)cc1 — higher, 47.3%
- Cc1ccc(-c2nn(C(C)(C)C)c3ncnc(N)c23)cc1 — higher, 25.5%
- Cn1c(=O)[nH]c(=O)c2c1nc(N1CCN(CCO)CC1)n2CCSc1nc2ccccc2s1 — lower, -5.4%

`COc1ccc(-c2cc(C(F)(F)F)nc(NCc3cccnc3)n2)cc1` was tested, and the inhibition was 55.3% (active).
In the case of `CCCCNC(=O)c1onc(CSc2cccc(OC)c2)c1C(=O)O`, the inhibition is reported as 82.5% (active).
`CCOc1cccc(SCc2noc(C(=O)NC(C)C)c2C(=O)O)c1` was tested, and the inhibition was 73.7% (active).
In the case of `CCOC(=O)CSC1=C(C#N)C(c2sccc2C)CC(=O)N1` (centres undefined), the inhibition is reported as 54.8% (active).
With `Cc1ccc(C2CC(=O)NC(SCC(=O)OCc3ccccc3)=C2C#N)o1` (centres undefined) the inhibition was 97% (active).
With `CCN(CC)S(=O)(=O)c1ccc2nc(COC(=O)c3n[nH]c4ccccc34)[nH]c2c1` the inhibition was 77.2% (active).
`CCN(CC)S(=O)(=O)c1ccc2nc(CSc3nnnn3-c3ccc(O)cc3)[nH]c2c1` was tested, and the inhibition was 97.3% (active).
In the case of `Cc1ccc(OCC(=O)N/N=C/c2ccncc2)cc1`, the inhibition is reported as 86.7% (active).

— PubChem BioAssay AID777 (Sanford-Burnham Center for Chemical Genomics, 2007)
